Reference: PubChem BioAssay AID624296 (National Center for Advancing Translational Sciences (NCATS), 2012)
The campaign covered roughly 350,000 compounds. About 9,900 (2.8%) were called active. Roughly 15% stayed inconclusive and do not appear here. The call rests on the fitted dose curve; in most records, active means well fitted activation curve with a large enough effect; inconclusive means small, poorly fitted or top-dose-only effect; inactive means no such curve, though single readings can be large or run the other way. The entries come from a sample that favours actives as a whole.

Assay: A quantitative high throughput screen for small molecules that induce DNA re-replication in MCF 10a normal breast cells. Further: nearly all actives have a fitted effect of over 50% in size. On activity, positive = re-replication: % of control where 0% means no effect.
Conditions: MCF 10A DNA re-replication, Hoechst nuclear intensity, 48 h; series mostly up to 46.1 µM; activity, positive = re-replication: at the top concentration
Excerpt: H Molecular Libraries Probe Production Network [MLPCN]
NIH Chemical Genomics Center [NCGC]
Assay Provider: Melvin DePamphilis, NICHD, NIH
Eukaryotic cells normally restrict genome duplication to once per cell division. When this process is aberrant, DNA re-replication occurs when cells reinitiate DNA replication before the first round of replication is complete. DNA re-replication induces the DNA damage response, arrests cell proliferation, and triggers apoptosis. The cell cycle components cyclin A, Cdt-1, Cdc6 and geminin are critical regulators of this process and their misregulation results in DNA re-replication in normal and cancer cells. To identify compounds that induce re-replication in normal cells, an image-based assay was used to measure DNA content of nuclei, as detected by the fluorescent DNA binding dye, Hoechst. Cell nuclei were imaged by a fluorescence scanning plate imager and compounds that induce DNA re-replication were identified by the increase of nuclei with elevated fluorescence intensity
For screening, 250 cells in 5 uL/well were dispensed into black clear 1536-well plates (Aurora) using a solenoid-based dispenser. Following transfer of 23 nL compound or DMSO vehicle by a pin tool, the plates were incubated 48 hr at 37 C and 5% CO2. After addition of 1 uL/well Hoescht stain, the plates were incubated 40 min at 37 C, 5% CO2 and total intensity of fluorescent objects (nuclei) were enumerated by an Acumen Explorer Ex3 (TTP LabTech) fluorescence scanning plate imager (405 nm excitation, 500-530 nm emission).
Keywords: NIH Roadmap, MLPCN, MLI, MLSMR, qHTS, NCGC, DNA replication, cancer
Potency means the concentration at half of the fitted maximal effect.

Compound	activity, positive = re-replication	Potency
C/C(CC(=O)NCc1ccc(Cl)cc1)=N\NC(=O)COc1ccc(C)cc1Br	–	5.8 µM (active)
COc1ccc2sc(-c3ccc(S(C)(=O)=O)cc3)c(-c3ccc(C(N)=O)cc3)c2c1	–	25.9 µM (active)
O=C(Nc1cc(-c2ccccc2)nn1-c1ccccc1F)c1ccc([N+](=O)[O-])cc1	8.57% (inactive)	–
CCOc1ccccc1-c1cc(C(=O)N2CCOCC2)c2ccccc2n1	-1.36% (inactive)	–
COc1ccc(OC)c(CN2CCN(C(=O)CNC(=O)c3cc(C)cc(C)c3)CC2)c1	15% (inactive)	–
COCc1nnc(NC(=O)c2ccc3c(c2)OCO3)s1	-0.575% (inactive)	–
O=C(Nc1ccccc1N1CCOCC1)c1ccncc1	-0.281% (inactive)	–
Cc1ccc2c(N)c(C(=O)c3ccccc3)sc2n1	13.8% (inactive)	–
O=c1ccn([C@@H]2O[C@H](CNS(=O)(=O)c3cc4ccccc4s3)[C@@H](O)[C@H]2O)c(=O)[nH]1	-3.12% (inactive)	–
Cc1noc(C)c1COc1ccc(C(=O)NCCOc2ccccc2)cc1	-5.83% (inactive)	–
COc1cc(OC)cc(-c2c(-c3cccs3)c3cc(-c4ccc(OC)nc4)ccc3n2C)c1	12.8% (inactive)	–
O=C(CN1CCc2ccccc2C1)Nc1cccc(S(=O)(=O)N2CCOCC2)c1	0.481% (inactive)	–
COc1ccc(CNC(=O)COC(=O)c2c(C)nn(-c3ccccc3)c2C)cc1OC	-1.39% (inactive)	–
COc1cccc(C(=O)c2cc3ccc(O)cc3oc2=O)c1	11.9% (inactive)	–
Cc1nn(Cc2ccccc2)c(C)c1C(=O)N1CCN(CC(=O)Nc2ccccc2Cl)CC1	7.72% (inactive)	–
O=C(C/C(=N\NC(=O)c1ccccc1Br)C(F)(F)F)c1cccs1	–	11.6 µM (active)
Cc1onc(-c2ccccc2Cl)c1C(=O)OCc1nnc(-c2ccccc2)o1	3.73% (inactive)	–
CN(CCc1ccccc1)C(=O)c1cccc(NC(=O)Cc2ccc([N+](=O)[O-])cc2)c1	12.4% (inactive)	–
Cc1nc2c(C(=O)NCc3ccc4c(c3)OCO4)c[nH]n2c(=O)c1Cc1ccccc1F	–	7.31 µM (active)
CCOc1ccccc1Nc1nnc(SCc2ccc(C(=O)OC)o2)s1	–	18.4 µM (active)
O=C(CSc1nc2ccccc2c(=O)n1Cc1ccc(F)cc1)NCC1CCCO1 (stereo not drawn)	3.68% (inactive)	–
Cc1c(Cl)cccc1NC(=O)CC1SC(=NCC2CCCO2)NC1=O (stereo not drawn)	7.01% (inactive)	–
COC(=O)c1cc(C)sc1NC(=O)CC1Nc2ccccc2NC1=O (stereo not drawn)	26.2% (inactive)	–
O=C1CC(c2ccccc2)C(=O)N2C(=O)CC(c3ccccc3)C(=O)N12 (stereo not drawn)	-15.2% (inactive)	–
CCc1nnc(NC(=O)c2cc(S(=O)(=O)N3CCN(CC)CC3)ccc2Cl)s1	-8.12% (inactive)	–
O=C(COC(=O)c1ccccn1)Nc1cccc2ccccc12	-0.533% (inactive)	–

Compound	activity, positive = re-replication	Potency
C[C@H](CO)N1C[C@H](C)[C@H](CN(C)C(=O)Nc2ccc(C(F)(F)F)cc2)Oc2c(NC(=O)c3ccncc3)cccc2C1=O	2.48% (inactive)	–
COc1ccccc1N1N=C(c2cccs2)CC1c1ccccc1 (stereo not drawn)	16.3% (inactive)	–
COc1ccc(-c2nn(-c3ccccc3)cc2/C=C2/SC(=S)N(CCCC(=O)O)C2=O)c(C)c1	-14.8% (inactive)	–
Cc1ccc(-c2nn(-c3ccccc3)cc2C(=O)Nc2cccc(S(=O)(=O)N3CCOCC3)c2)cc1	1.34% (inactive)	–
O=C1C=C(NS(=O)(=O)c2ccccc2)C(=O)c2ccccc21	7.8% (inactive)	–
CC(=O)c1sc(NC(=O)CCN2C(=O)C3CC=CCC3C2=O)nc1-c1ccccc1 (stereo not drawn)	-0.493% (inactive)	–
CCN(c1ccccc1)S(=O)(=O)c1ccc(OCC(=O)N2CCCC2)cc1	2.91% (inactive)	–
CCCC(O)(CCC)C(=O)NN(C(=O)CCl)c1cccc(C)c1	–	14.6 µM (active)
Cc1ccc(Nc2nnc(SC(C)C(=O)NC3CC3)s2)cc1 (stereo not drawn)	-7.06% (inactive)	–
CCOc1ccc(-c2cc(C(=O)N/N=C/c3ccc(O)cc3)c3ccccc3n2)cc1	–	2.06 µM (active)
CC1CCN(c2ccc(C(=O)NCc3ccc4c(c3)OCO4)cc2[N+](=O)[O-])CC1	0.727% (inactive)	–
COc1ccccc1CSc1ncc(-c2ccc([N+](=O)[O-])cc2)[nH]1	–	11.6 µM (active)
Cc1cccc(NC(=O)CN2CCN(CC(=O)NCC3(N4CCCCC4)CCCCC3)CC2)c1C	1.93% (inactive)	–
Cc1ccc(-n2c(SCC(=O)NCCC3=CCCCC3)nc3n[nH]c(C)c3c2=N)cc1Cl	–	16.4 µM (active)
Cc1cc(C)nc(SCC(=O)c2ccc(Cl)cc2)n1	-3.83% (inactive)	–
Cc1ccc2nc(N3CCN(C(=O)c4ccco4)CC3)sc2c1	17% (inactive)	–
COc1ccc(C(=O)OC(C)C(=O)NC2CCCC2)cc1S(=O)(=O)N1CCOCC1 (stereo not drawn)	-5.65% (inactive)	–
COc1cc2ccccc2cc1C(=O)N(CCN(C)C)c1nc2c(F)cccc2s1	9.27% (inactive)	–
COc1ccc2[nH]c(=O)c(CNc3ccc(C)c(C)c3)cc2c1	–	14.6 µM (active)
CCc1c(Nc2ccccc2C)nc(N)[nH]c1=O	-6.06% (inactive)	–
COc1ccc(S(=O)(=O)N2CCOCC2)cc1NC(=O)CSc1nnc(NC2CC2)s1	0.0251% (inactive)	–
O=C(Nc1ccccc1)Nc1nc2ccccc2s1	-1.93% (inactive)	–
CCOC(=O)/C=c1\s/c(=C\c2ccc(C#N)cc2)c(=O)n1CC(=O)Nc1cccc(C)c1C	–	2.91 µM (active)
COc1ccc(C2(C#N)CCC(C(=O)O)CC2)cc1OC1CCCC1 (stereo not drawn)	22.2% (inactive)	–
O=c1c2ccccc2ccc2ccc(P(=O)(O)O)cc12	-3.39% (inactive)	–
CC1CCN(C(=S)NC(=O)c2ccccc2Br)CC1	5.23% (inactive)	–

Compound	activity, positive = re-replication	Potency
COc1cc(C2C(C(=O)c3ccc(C)o3)=C(O)C(=O)N2CCc2ccccc2)ccc1O (stereo not drawn)	1.61% (inactive)	–
CSc1ccc(Cl)c(C(=O)OCC(=O)N2CCNC2=O)c1	-3.13% (inactive)	–
COC(OC)c1ccnc(SCc2ccccc2Cl)n1	2.9% (inactive)	–
Cc1cc(C(=O)OCC(=O)N2C(C)CCCC2C)c2ccccc2n1 (stereo not drawn)	3.65% (inactive)	–
Cc1nc(Nc2ccccc2C)c2cnn(C)c2n1	21.9% (inactive)	–
O=C(/C=C/c1ccc(Cl)c([N+](=O)[O-])c1)c1cccnc1	–	5.17 µM (active)
COc1ccc(CC(=O)Nc2nc(-c3ccc(F)c(F)c3)cs2)cc1OC	3.89% (inactive)	–
COc1ccc(C(=O)C(C)OC(=O)c2cccc(S(=O)(=O)Nc3c(C)n(C)n(-c4ccccc4)c3=O)c2)cc1 (stereo not drawn)	1.62% (inactive)	–
CCOC(=O)C1=C(CC)Nc2ccccc2N=C1NC(=O)c1cccc(S(=O)(=O)N2CCCC2)c1	–	23.1 µM (active)
CC(C)(C)OC(=O)CNC(=O)c1[nH]cnc1C(=O)N[C@@H](CCCCN)C(=O)OC(C)(C)C	7.94% (inactive)	–
CN(CC(=O)Nc1ccc(F)cc1)C(=O)c1ccc(-c2ccc(Cl)cc2)o1	1.65% (inactive)	–
Cc1cc(C)c2c(=O)[nH]c(SCC(=O)Nc3ccc(Br)cc3)nc2n1	–	11.6 µM (active)
CN(CCc1ccccc1)C(=O)c1cccc(NC(=O)Cc2cccc(NC(=O)C3CCCN(C(=O)CCc4ccccc4)C3)c2)c1 (stereo not drawn)	3.16% (inactive)	–
COc1cc(CC(=O)Nc2nc(-c3ccc(F)c(F)c3)cs2)cc(OC)c1OC	0.443% (inactive)	–
COc1ccccc1-c1nnc(-c2ccc(F)cc2)o1	1.49% (inactive)	–
CCOc1ccc2nc(N3CCCN(C(=O)Nc4ccccc4C)CC3)c(C#N)cc2c1	–	16.4 µM (active)
Cc1cccc(NC(=S)N2CCCC(c3nc4ccccc4[nH]3)C2)c1 (stereo not drawn)	–	1.03 µM (active)
CC(C)CCN1CCN=C1N(C)C	-20.8% (inactive)	–
O=C(Cc1nn[nH]n1)NCCC1=CCCCC1	0.509% (inactive)	–
CCCN(C(=O)CSc1nnc(N)s1)c1c(N)n(Cc2ccccc2)c(=O)[nH]c1=O	0.0358% (inactive)	–
O=C1c2cccc3cc(Br)cc(c23)C(=O)N1Nc1ccccc1	1.71% (inactive)	–
Cc1nn(Cc2ccc(Cl)cc2)c(Cl)c1/C=N/NC(=O)CNc1ccccc1F	–	16.4 µM (active)
COc1ccc(OCCNC(=O)c2cc(C3CC3)nc3c2cnn3C(C)C)cc1	-3.44% (inactive)	–
CC1CCCCC1NC(=O)/C(C#N)=C/C=C/c1ccccc1[N+](=O)[O-] (stereo not drawn)	–	2.91 µM (active)
O=C1c2ccccc2C(=O)N1CCCCCCN1C(=O)c2ccccc2C1=O	-5.68% (inactive)	–
CCc1ccccc1NC(=O)CN(C)C(=O)c1cc(C2CC2)nn1-c1ccccc1	11.7% (inactive)	–

Compound	activity, positive = re-replication	Potency
CC(=O)Nc1ccc(C(=O)Nc2cc(S(=O)(=O)N3CCOCC3)ccc2N2CCOCC2)cc1	-7.14% (inactive)	–
Cc1cccc2cc3c(N)c(C(=O)N4CCCc5ccccc54)sc3nc12	–	1.3 µM (active)
COc1ccc(CCNC(=O)c2ccc(NC(=O)CC3SC(N4CCCCC4)=NC3=O)cc2)cc1OC (stereo not drawn)	-0.0243% (inactive)	–
CN(C)c1ccc(/C=N/N(Cc2ccccc2)c2ccccc2)cc1	14.1% (inactive)	–
CC(C)(C)OC(=O)NCCCCCNC(=O)c1nc[nH]c1C(=O)NCc1ccccc1	19.9% (inactive)	–
COc1cccc(-n2c(SCC(=O)NC3CCS(=O)(=O)C3)nc3ccccc3c2=O)c1 (stereo not drawn)	-0.959% (inactive)	–
CCc1nnc(NC(=O)CCCSc2nc3ccccc3[nH]2)s1	0.183% (inactive)	–
O=C(Nc1ccccc1F)c1ccc(S(=O)(=O)N2CCCCCC2)cc1	6.55% (inactive)	–
COc1cc(/C=C/C(=O)OCC(=O)NC2CC2)cc(OC)c1OC	-2.1% (inactive)	–
CCCCCCCCCCOC(=O)Cn1c(COc2ccc(C)cc2)[n+](C)c2ccccc21	–	23.1 µM (active)
O=C(CSc1nnc(-c2ccncc2)o1)Nc1cccc(Cl)c1	-3.65% (inactive)	–
CC(C)(C)OC(=O)N/N=C/c1cn(-c2ccccc2)nc1-c1cccnc1	7.39% (inactive)	–
Cc1csc2nc(COC(=O)c3cccc(N(C)C)c3)cc(=O)n12	-6.53% (inactive)	–
NC(=O)c1cc(-c2cccnc2)nc2ccc(Br)cc12	-0.473% (inactive)	–
COc1ccc(-c2cc(C(=O)NCCCN3CCCC3=O)c3ccccc3n2)cc1OC	18% (inactive)	–
O=C(CNC(=O)c1n[nH]c2ccccc12)Nc1cc(Cl)ccc1Cl	4.67% (inactive)	–
Cc1csc(SCC(=O)N(c2ccccc2)C(C)C)n1	15.8% (inactive)	–
COc1cccc(NC(=O)CN(C)C(=O)/C=C/c2cn(-c3ccccc3)nc2-c2cccs2)c1	17.8% (inactive)	–
O=C(O)CC1=C(Nc2ccccc2)C(=O)N(c2ccccc2)C1c1ccc(Cl)cc1 (stereo not drawn)	1.9% (inactive)	–
Cc1ccc(C(C[N+](=O)[O-])c2c(C)cc3ccccn23)cc1 (stereo not drawn)	–	20.6 µM (active)
CCc1nnc(NC(=O)c2sc3nc(C)cc(COC)c3c2N)s1	12.4% (inactive)	–
COc1cccc(CNC(C)C(=O)Nc2ccc(S(=O)(=O)N3CCCC3)cc2)c1 (stereo not drawn)	5.52% (inactive)	–
CC(OC(=O)c1cc2ccccc2o1)C(=O)Nc1ccc(N2CCOCC2)cc1 (stereo not drawn)	17% (inactive)	–
O=C(CC1SC(N2CCOCC2)=NC1=O)Nc1ccccc1F (stereo not drawn)	-0.0362% (inactive)	–
CC(C)(C)OC(=O)c1c(N)n(CCCN2CCCC2=O)c2nc3ccccc3nc12	-3.82% (inactive)	–
